Assay results: PubChem BioAssay (NCATS)
Where “and” joins values, the source holds several entries; their conditions need not be identical. Equal values may be shown once. Records with an inconclusive call do not appear. Entries that show only a call come without a potency. Some compounds were tested as several samples or in several runs, with calls that do not always agree. A number with no mark means an inactive call. Calls of active or inactive are those of the source. The call rests on the fitted dose curve; in most records, active means well fitted inhibition curve with a large enough effect; inconclusive means small, poorly fitted or top-dose-only effect; inactive means flat fitted curve, though single readings scatter.

Tests used:
CRL-7250 [1] = test: Cytotoxic Profiling of Annotated Libraries Using Quantitative High-Throughput Screening (AID 1296008); settings: Five cell lines viability, CellTiter-Glo ATP luminescence, 48-72 h; max response: stronger effect = lower value; further: potency means the concentration at half of the fitted maximal effect
In short: (§1)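 Cells exposed to compounds for 48 or 72 hr at 37 degrees Celsius. Viability read as ATP-coupled luminescence with CellTiter-Glo after 10 min at room temperature.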

HEK293 = test: as above; settings: Five cell lines viability, CellTiter-Glo ATP luminescence, 48-72 h; max response: stronger effect = lower value
In short: as §1

HaCat [2] = test: as above; settings: Five cell lines viability, CellTiter-Glo ATP luminescence, 48-72 h; max response: stronger effect = lower value
In short: as §1

KB-3-1 = test: as above; settings: Five cell lines viability, CellTiter-Glo ATP luminescence, 48-72 h; max response: stronger effect = lower value
In short: as §1

NIH3T3 = test: as above; settings: Five cell lines viability, CellTiter-Glo ATP luminescence, 48-72 h; max response: stronger effect = lower value
In short: as §1

CRL-7250 [3] = test: qHTS assay to identify novel small-molecules to repurpose for Merkel cell carcinoma treatment (AID 1296009); settings: MCC and control cell lines, CellTiter-Glo viability, 72 h; at 44.8 µM (top of the series) unless noted
In short: (§2)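 Dose-response viability screen; 72 hr exposure at 37 degree celsius; CellTiter-Glo added, 10 min room temperature, luminescence read; RLUs scaled between no-cell and DMSO wells.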

HACAT [4] = test: as above; settings: MCC and control cell lines, CellTiter-Glo viability, 72 h; at 44.8 µM (top of the series) unless noted
In short: as §2

MCC-13 = test: as above; settings: MCC and control cell lines, CellTiter-Glo viability, 72 h; series mostly up to 46 µM
In short: as §2

MCC-26 = test: as above; settings: MCC and control cell lines, CellTiter-Glo viability, 72 h; series mostly up to 46 µM
In short: as §2

MKL-2 = test: as above; settings: MCC and control cell lines, CellTiter-Glo viability, 72 h; series mostly up to 46 µM
In short: as §2

PC15 = test: qHTS profiling for inhibitors of Plasmodium falciparum proliferation (AID 504749); further: potency means the concentration at half of the fitted maximal effect; settings: P. falciparum in erythrocytes, SYBR Green DNA, 72 h; series mostly up to 28.7 µM
In short: (§3)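 Each compound contacts P. falciparum-infected red blood cells for 72 h at 37 C; lysis buffer (Tris, EDTA, saponin, Triton X, SYBR Green I) is added and fluorescence measured next morning; values normalized to controls.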

PC26 = test: as above; settings: P. falciparum in erythrocytes, SYBR Green DNA, 72 h; series mostly up to 28.7 µM
In short: as §3

PC49 = test: as above; settings: P. falciparum in erythrocytes, SYBR Green DNA, 72 h; series mostly up to 28.7 µM
In short: as §3

SC27B = test: as above; settings: P. falciparum in erythrocytes, SYBR Green DNA, 72 h; series mostly up to 28.7 µM
In short: as §3

TAB109 = test: as above; settings: P. falciparum in erythrocytes, SYBR Green DNA, 72 h; series mostly up to 28.7 µM
In short: as §3

TAB113 = test: as above; settings: P. falciparum in erythrocytes, SYBR Green DNA, 72 h; series mostly up to 28.7 µM
In short: as §3

TAB165 = test: as above; settings: P. falciparum in erythrocytes, SYBR Green DNA, 72 h; series mostly up to 28.7 µM
In short: as §3

W2 = test: as above; settings: P. falciparum in erythrocytes, SYBR Green DNA, 72 h; series mostly up to 28.7 µM
In short: as §3

MKL-1 = test: qHTS assay to identify novel small-molecules to repurpose for Merkel cell carcinoma treatment (AID 1296009); settings: MCC and control cell lines, CellTiter-Glo viability, 72 h; series mostly up to 46 µM
In short: as §2

HEK293T = test: as above; settings: MCC and control cell lines, CellTiter-Glo viability, 72 h
In short: as §2

[5] = at 44.8 µM (top of the series) unless noted
Further: nearly all actives have a fitted effect of over 60% in size.

For `COc1ccc2c3c1O[C@H]1[C@H](O)CC[C@H]4[C@@H](C2)N(C)CC[C@@]341`, the outcome (CRL-7250 [1]) was “inactive”, the max response (HEK293) was -4.59% and the outcome (HaCat [2]) was “inactive”. For the same molecule, the max response (KB-3-1) was -6.57%, the outcome (NIH3T3) was “inactive” and the outcome (CRL-7250 [3]) was “inactive [at 92 µM]”. For the same molecule, the outcome (HACAT [4]) was “inactive [at 92 µM]”, the outcome (MCC-13) was “inactive” and the Potency (MCC-26) was “inactive”. For the same molecule, the Potency (MKL-2) was “inactive”.
In the case of `C=C(C)[C@H]1CN[C@H](C(=O)O)[C@H]1CC(=O)O`, the Potency (PC15) is reported as “inactive”, the Potency (PC26) is reported as “inactive” and the Potency (PC49) is reported as “inactive”. For the same molecule, the Potency (SC27B) was “inactive”, the Potency (TAB109) was “inactive” and the Potency (TAB113) was “inactive”. For the same molecule, the Potency (TAB165) was “inactive”, the Potency (W2) was “inactive” and the max response (CRL-7250 [1]) was 1.07%. For the same molecule, the max response (HEK293) was 0.123%, the outcome (HaCat [2]) was “inactive” and the max response (KB-3-1) was 4.34%. For the same molecule, the outcome (NIH3T3) was “inactive”, the outcome (HACAT [4]) was “inactive” and the outcome (MCC-13) was “inactive”. The Potency (MCC-26) was “inactive”, the Potency (MKL-1) was “inactive” and the Potency (MKL-2) was “inactive”.
`O=P1(N(CCCl)CCCl)NCCCO1` (configuration not stated) was tested, and the Potency (PC15) was “inactive”, the Potency (PC26) was “inactive” and the Potency (PC49) was “inactive”. The Potency (SC27B) was “inactive”, the Potency (TAB109) was “inactive” and the Potency (TAB113) was “inactive”. For the same molecule, the Potency (TAB165) was “inactive”, the Potency (W2) was “inactive” and the max response (CRL-7250 [1]) was -3.83% and -4.06%. The max response (HEK293) was -27.8% and -15.3%, the max response (HaCat [2]) was -5.79% and the outcome (HaCat [2]) was “inactive”. For the same molecule, the max response (KB-3-1) was 2.64% and 7.08%, the max response (NIH3T3) was -16.8% and -12.6% and the outcome (HACAT [4]) was “inactive”. The outcome (MCC-13) was “inactive”, the Potency (MKL-1) was “inactive” and the Potency (MKL-2) was “inactive”.
For `O=C1c2ccccc2C(=O)c2ccccc21`, the Potency (PC49) was “inactive”, the Potency (W2) was 6.75 µM (active) and the max response (CRL-7250 [1]) was -3.19%. For the same molecule, the outcome (HEK293) was “inactive”, the outcome (HaCat [2]) was “inactive” and the max response (KB-3-1) was -11.4%. For the same molecule, the max response (NIH3T3) was -2.39%, the outcome (HACAT [4]) was “inactive [at 17.4 µM]” and the outcome (HEK293T; [5]) was “inactive [at 17.4 µM]”. For the same molecule, the outcome (MCC-13) was “inactive”, the Potency (MCC-26) was “inactive” and the Potency (MKL-1) was “inactive”. The Potency (MKL-2) was “inactive”.
With `CN1C(=O)NC(=O)C(C)(C2=CCCCC2)C1=O` (configuration not stated) the Potency (PC15) was “inactive”, the Potency (PC26) was “inactive” and the Potency (PC49) was “inactive”. For the same molecule, the Potency (SC27B) was “inactive”, the Potency (TAB109) was “inactive” and the Potency (TAB113) was “inactive”. For the same molecule, the Potency (TAB165) was “inactive”, the Potency (W2) was “inactive” and the max response (CRL-7250 [1]) was -9.98%. The outcome (HEK293) was “inactive”, the max response (HaCat [2]) was -13.8% and the max response (KB-3-1) was -0.631% and -0.133%. For the same molecule, the outcome (NIH3T3) was “inactive”, the outcome (HEK293T; [5]) was “inactive” and the outcome (MCC-13) was “inactive”. For the same molecule, the Potency (MCC-26) was “inactive”, the Potency (MKL-1) was “inactive” and the Potency (MKL-2) was “inactive”.
For `CCN[C@@H](C)Cc1ccccc1`, the max response (CRL-7250 [1]) was -24.3%, the max response (HEK293) was -15.1% and the max response (HaCat [2]) was -12.1%. The max response (KB-3-1) was 4.57%, the max response (NIH3T3) was -15.7% and the outcome (MCC-13) was “inactive”. The Potency (MCC-26) was “inactive”, the Potency (MKL-1) was “inactive” and the Potency (MKL-2) was “inactive”.
In the case of `CCOC(=O)CC(SP(=S)(OC)OC)C(=O)OCC` (configuration not stated), the Potency (PC15) is reported as “inactive”, the Potency (PC26) is reported as “inactive” and the Potency (PC49) is reported as “inactive”. The Potency (SC27B) was “inactive”, the Potency (TAB109) was “inactive” and the Potency (TAB113) was “inactive”. The Potency (TAB165) was “inactive”, the Potency (W2) was “inactive” and the max response (CRL-7250 [1]) was -3.52%. For the same molecule, the outcome (CRL-7250 [1]) was “inactive”, the max response (HaCat [2]) was -7.37% and 2.49% and the max response (KB-3-1) was -10.3% and -23.1%. The max response (NIH3T3) was -6.65% and 2.23%, the outcome (CRL-7250 [3]) was “inactive” and the outcome (HEK293T; at 44.8 µM (top of the series)) was “inactive”. The outcome (HEK293T; at 92 µM (top of the series)) was “inactive”, the outcome (MCC-13) was “inactive” and the Potency (MKL-1) was “inactive”. The Potency (MKL-2) was “inactive”.
For `NC1=NC(=O)C(c2ccccc2)O1` (configuration not stated), the max response (CRL-7250 [1]) was -3.81%, the max response (HEK293) was 2.82% and the outcome (HaCat [2]) was “inactive”. The max response (KB-3-1) was 4.09%, the max response (NIH3T3) was 3.43% and the outcome (HACAT [4]) was “inactive”. For the same molecule, the outcome (MCC-13) was “inactive”, the Potency (MCC-26) was “inactive” and the Potency (MKL-1) was “inactive”. The Potency (MKL-2) was “inactive”.
With `COc1c2c(cc3c1OCO3)CCN(C)C2` the Potency (PC15) was “inactive”, the Potency (PC26) was “inactive” and the Potency (PC49) was “inactive”. The Potency (SC27B) was “inactive”, the Potency (TAB109) was “inactive” and the Potency (TAB113) was “inactive”. For the same molecule, the Potency (TAB165) was “inactive”, the max response (CRL-7250 [1]) was -2.93% and the max response (HEK293) was -25.2%. For the same molecule, the max response (HaCat [2]) was -2.59%, the max response (KB-3-1) was 5.77% and the max response (NIH3T3) was -8.45%. The outcome (MCC-13) was “inactive”, the Potency (MCC-26) was “inactive” and the Potency (MKL-1) was “inactive”. For the same molecule, the Potency (MKL-2) was “inactive”.
For `O=c1[nH]oc2c1CCNC2`, the Potency (PC15) was “inactive”, the Potency (PC26) was “inactive” and the Potency (PC49) was “inactive”. For the same molecule, the Potency (SC27B) was “inactive”, the Potency (TAB109) was “inactive” and the Potency (TAB113) was “inactive”. For the same molecule, the Potency (TAB165) was “inactive”, the Potency (W2) was “inactive” and the max response (CRL-7250 [1]) was -16.5%. For the same molecule, the max response (HEK293) was -2.62%, the outcome (HaCat [2]) was “inactive” and the max response (KB-3-1) was -7.07%. The max response (NIH3T3) was -9.67%, the outcome (HACAT [4]) was “inactive” and the outcome (MCC-13) was “inactive”. For the same molecule, the Potency (MCC-26) was “inactive”, the Potency (MKL-1) was “inactive” and the Potency (MKL-2) was “inactive”.
`C[C@]12CC[C@@H]3c4ccc(OC(=O)N(CCCl)CCCl)cc4CC[C@H]3[C@@H]1CC[C@@H]2OP(=O)(O)O` was tested, and the Potency (CRL-7250 [1]) was 10.5 µM (active), the outcome (CRL-7250 [1]) was “inactive” and the max response (HaCat [2]) was 4.84%. The outcome (HaCat [2]) was “inactive”, the max response (KB-3-1) was -0.529% and the outcome (KB-3-1) was “inactive”. For the same molecule, the max response (NIH3T3) was 2.9%, the outcome (CRL-7250 [3]) was “inactive” and the outcome (HACAT [4]) was “inactive”. The outcome (MCC-13) was “inactive”, the Potency (MCC-26) was “inactive” and the Potency (MKL-1) was “inactive”. For the same molecule, the Potency (MKL-2) was “inactive”.
For `c1ccc(CN2CCNCC2)cc1`, the max response (CRL-7250 [1]) was 3.96%, the max response (HEK293) was -21.3% and the outcome (HaCat [2]) was “inactive”. For the same molecule, the max response (KB-3-1) was -8.52%, the max response (NIH3T3) was -5.38% and the outcome (HACAT [4]) was “inactive [at 155 µM]”. For the same molecule, the outcome (MCC-13) was “inactive”, the Potency (MCC-26) was “inactive” and the Potency (MKL-1) was “inactive”. The Potency (MKL-2) was “inactive”.
`CCC1(c2ccc(N)cc2)CCC(=O)NC1=O` (configuration not stated) was tested, and the max response (CRL-7250 [1]) was 1.43% and -1.25%, the max response (HEK293) was 4.46% and the outcome (HEK293) was “inactive”. For the same molecule, the max response (HaCat [2]) was 2.56% and -2.32%, the max response (KB-3-1) was 5.24% and 0.522% and the max response (NIH3T3) was 1.87% and -15.6%. For the same molecule, the outcome (HEK293T; [5]) was “inactive”, the outcome (MCC-13) was “inactive” and the Potency (MKL-1) was “inactive”. The Potency (MKL-2) was “inactive”.
